Experimental data published in PubChem BioAssay AID540256 (National Center for Advancing Translational Sciences (NCATS), 2011).
In all, about 300,000 compounds went through this assay and about 3,700 (1.2%) were called active. A call without a number means that no potency is given here. Another 20% or so got no clear call; they are omitted. Calls come from the whole dose curve; tested in HEK293 cells. Only a selection was taken, and actives are over-represented in it overall.

Experiment: qHTS for Inhibitors of binding or entry into cells for Lassa Virus; note: nearly all actives have a fitted effect of over 50% in size
Conditions: Lassa virus pseudotype entry inhibition, cell reporter; series mostly up to 37.9 µM
Potency is the fitted concentration of half-maximal effect.

Row | Structure (SMILES) | Potency
1 | CC(Sc1nc2ccccc2c(=O)n1Cc1ccco1)C(=O)c1ccccc1 (stereo not drawn) | 4.11 µM (active)
2 | O=C(CN1CCSc2ccccc21)N1CCN(c2ccccc2)CC1 | inactive
3 | CC(=O)NC1(c2ccc(F)cc2)CCN(C(=O)c2c(F)cccc2F)CC1 | inactive
4 | C/C(=N\NC(=O)Cc1ccc(F)cc1)c1ccc(F)cc1 | inactive
5 | Cc1nnc(SCC(=O)N2c3ccccc3C(C)(c3ccc(Cl)cc3)CC2(C)C)s1 (stereo not drawn) | 10 µM (active)
6 | Cc1ccc(-n2ncc3c2CC(C)(C)CC3NC(=O)Cc2c(C)noc2C)cc1 (stereo not drawn) | inactive
7 | Cc1ccc(SCCC(=O)OCC(=O)Nc2ncc(Cl)cc2Cl)cc1 | inactive
8 | COC1=CC(=O)OC(c2ccc(OC)cc2)C1 (stereo not drawn) | inactive
9 | CCC1(C)Cc2c(sc3nc4n(c(=O)c23)CCCS4)CO1 (stereo not drawn) | inactive
10 | O=C(CC1SC(=Nc2ccccc2F)N(CCN2CCOCC2)C1=O)Nc1ccc(F)cc1F (stereo not drawn) | 11.2 µM (active)
11 | COc1ccc(/C=C2/CCCc3ccccc3C2=O)cc1 | inactive
12 | CCc1cccc(C)c1NC(=S)N(CCCN1CCN(C)CC1)Cc1cccs1 | inactive
13 | O=C(Nc1ccc2ccccc2c1)Nc1ccc2snnc2c1 | 12.6 µM (active)
14 | CCOC(=O)C1(Cc2ccccc2C)CCCN(C(=O)c2ccc(COC)o2)C1 (stereo not drawn) | inactive
15 | Cc1cc(C(=O)N/N=C/c2ccccn2)c2ccccc2n1 | inactive
16 | COC(=O)CN(C(=S)Nc1ccc(Cl)cc1)C1CC(=O)N(c2ccc(OC)cc2)C1=O (stereo not drawn) | inactive
17 | CCOc1ccc(CN2CCNC(=O)C2CC(=O)NCCCC2CCCC2)cc1 (stereo not drawn) | inactive
18 | Cc1ccc(NC(=O)C(C)OC(=O)C2CC3CCCC(C2)C3=O)cc1S(=O)(=O)N1CCOCC1 (stereo not drawn) | inactive
19 | CCOC(=O)c1c(-c2cccc(C)c2)csc1NC(=O)c1c(-c2ccccc2)noc1C | 0.562 µM (active)
20 | Cc1cccc(N2CCN(c3ccc(C(=O)O)cc3NC(=O)c3ccccc3F)CC2C)c1 (stereo not drawn) | inactive
21 | O=C(CSc1nnc(-c2ccncc2)o1)Nc1cccc(Cl)c1 | inactive
22 | O=C(COC(=O)c1ccc(O)cc1O)NC(=O)c1ccccc1 | inactive
23 | COc1ccc(OC)c(Cc2nnc(CCC(=O)NC3CCCC3)o2)c1 | inactive

Row | Structure (SMILES) | Potency
24 | CC1=CC(C)(C)Nc2ccc(OC(=O)CN3C(=O)C4CCCCC4C3=O)cc21 (stereo not drawn) | inactive
25 | COc1ccc(Cc2nc3ccc(C(=O)NCC4CCOCC4)cc3o2)cc1OC | inactive
26 | Cc1c(C(=O)N2CCCc3ccccc32)oc2ccccc12 | inactive
27 | COc1ccc(NC(=O)/C(C#N)=C\c2cc(OC)c(OCc3ccc(C(=O)O)cc3)cc2Br)cc1 | inactive
28 | COC(=O)c1cnn(-c2ccc(C(=O)Nc3ccc(OC(F)(F)F)cc3)cc2)c1N | inactive
29 | CC(=O)c1cc(C#N)c(N2CCCCC2)nc1C | inactive
30 | COc1cc(NC(=O)c2ccc(-c3csc(C)n3)cc2)c(OC)cc1Cl | inactive
31 | CC/C(=C\c1ccc(Cl)cc1)c1ccncc1 | inactive
32 | O=C1/C(=C\c2ccc([N+](=O)[O-])cc2)CS(=O)(=O)C/C1=C/c1ccc([N+](=O)[O-])cc1 | 3.55 µM (active)
33 | CC(C)(C)c1ccc(C(=O)NCC(c2ccco2)S(=O)(=O)c2ccc(F)cc2)cc1 (stereo not drawn) | 12.6 µM (active)
34 | CCCCN1C(=O)c2[nH]nc(-c3ccccc3O)c2C1c1cccc(OCc2ccccc2)c1 (stereo not drawn) | 1.58 µM (active)
35 | O=C(CN(Cc1ccccc1)C(=O)CCC(=O)Nc1ccccn1)NCCc1ccccc1 | inactive
36 | O=C(CN1CCN(c2ccc(O)cc2)CC1)NC1CCCc2ccccc21 (stereo not drawn) | inactive
37 | CC(C)c1nc2sc3c(c2c(=O)n1N)CC(C)(C)OC3 | inactive
38 | O=C(Cn1c(-c2cccs2)cc2ccccc21)NCCc1ccc(Cl)cc1 | inactive
39 | CCc1ccc(C(=O)C(C)OC(=O)CN2C(=O)NC3(CCCC3)C2=O)cc1 (stereo not drawn) | inactive
40 | COc1ccc(OC)c(NC(=O)c2sc3nc(C)cc(C)c3c2N)c1 | inactive
41 | COc1ccc(CCN2C(=O)c3[nH]nc(-c4ccccc4O)c3C2c2ccc(C)cc2)cc1OC (stereo not drawn) | 10 µM (active)
42 | CC(=O)c1ccc(S(=O)(=O)N2CCN(c3nc4c(C)c(C)ccc4cc3C#N)CC2)cc1 | 18.3 µM (active)
43 | CC(CCc1ccccc1)NC(=O)COC(=O)c1ccc(F)cc1 (stereo not drawn) | inactive
44 | CC(Nc1nc(N2CCCC2)nc2ccccc12)c1ccccc1 (stereo not drawn) | 12.6 µM (active)
45 | OCc1ccc(-c2ccccc2)c(-c2ccccc2)c1 | inactive
46 | COc1ccccc1-c1n[nH]c2c1[C@H](C)CC[C@H]2C(C)C | inactive

Row | Structure (SMILES) | Potency
47 | O=C(Oc1cccc(N2C(=O)C3C4c5ccccc5C(c5ccccc54)C3C2=O)c1)c1ccco1 (stereo not drawn) | 8.91 µM (active)
48 | CCOc1ccc(C(=O)CCC(=O)NC2=NCCS2)cc1 | inactive
49 | Cc1noc(C)c1/C=N/Nc1ccc2ccccc2n1 | inactive
50 | CCOC(=O)c1csc(CCNC(=O)c2oc3c(Cl)cc(C)cc3c2C)n1 | inactive
51 | CN1CCN(CCCCOc2cccc3ccccc23)CC1 | inactive
52 | Cc1onc(-c2ccccc2Cl)c1C(=O)OCc1nnc(-c2ccccc2)o1 | inactive
53 | Cc1cc(C)c2nc(SCCC#N)nc(C)c2c1 | inactive
54 | CC(Sc1nncn1C)C(=O)NCCC1=CCCCC1 (stereo not drawn) | inactive
55 | Fc1ccc2[nH]c3c(N4CCN(Cc5ccc6c(c5)OCO6)CC4)ncnc3c2c1 | 15.8 µM (active)
56 | CCCn1nc(C(=O)OCc2nc(N)nc(Nc3ccccc3C)n2)c2ccccc2c1=O | inactive
57 | CC(C=Cc1ccccc1)=NNS(=O)(=O)c1ccc([N+](=O)[O-])cc1 | inactive
58 | Cc1cccc(N2CCN(C(=O)Cn3ncc4c5ccccc5n(C)c4c3=O)CC2C)c1 (stereo not drawn) | inactive
59 | COc1cc2c(cc1OC)C(Cc1cc(OC)c(OC)cc1[N+](=O)[O-])=NCC2 | inactive
60 | CC(=O)OC1C2(CC3N4C(=O)C5(CO)SSC4(CC31O)C(=O)N5C)OC(C)C(C)(C)C2=O (stereo not drawn) | 1.58 µM (active)
61 | O=C(Nc1ccccc1C(=O)O)c1cc(S(=O)(=O)N2CCCCC2)cs1 | inactive
62 | CCC(=O)N1CCN(c2ccccc2NC(=O)COc2cccc(C)c2C)CC1 | inactive
63 | O=C(CSc1nc2ccccc2c(=O)n1CCCO)N1CCc2ccccc21 | inactive
64 | Cc1ccc(/C=N/NC(=O)C2=NNC(c3ccccc3)(c3ccccc3)C2)c(O)c1 | 14.1 µM (active)
65 | O=C(Nc1ccccc1F)c1ccc2c(c1)OCO2 | inactive
66 | CC(=O)Nc1ccc(NC(=O)CS(=O)(=O)c2cn(CC(=O)N3CCCCC3)c3ccccc23)cc1 | inactive
67 | Cn1cccc1C(=O)OCC(=O)c1ccc(Br)s1 | inactive
68 | CC1=CCC2C(=O)N(c3cccc(C(=O)NC(C)c4ccccc4)c3)C(=O)C2C1 (stereo not drawn) | inactive
